Compound activity (PubChem BioAssay)
Only some compounds are listed: those with a hit (about 2.8% of all), similar ones and a draw of the others.
pPAFAH FP inh – inhibitors of human plasma PAF acetylhydrolase (pPAFAH); recombinant pPAFAH, FP-rhodamine probe fluorescence polarization; inhibition, % at 3.39 µM; Q13093; 330,000 tested, 1.5% active;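 active means inhibition above the mean inhibition across the screen plus 3 SD, cut at about 25% in these data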;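 further: inhibitors block binding of the rhodamine activity-based probe so polarization drops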
PAFAH1B3 FP inh – PAFAH1B3 (human) inhibition; Q15102; recombinant PAFAH1B3, FP-rhodamine probe, fluorescence polarization; inhibition, % at 3.39 µM; 340,000 tested, 0.28% active; AID 492972;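 active means inhibition above the screen-wide average of all tested compounds plus 3 SD, cut at about 25% in these data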
Target sequence (Q15102 whole entry, looked up): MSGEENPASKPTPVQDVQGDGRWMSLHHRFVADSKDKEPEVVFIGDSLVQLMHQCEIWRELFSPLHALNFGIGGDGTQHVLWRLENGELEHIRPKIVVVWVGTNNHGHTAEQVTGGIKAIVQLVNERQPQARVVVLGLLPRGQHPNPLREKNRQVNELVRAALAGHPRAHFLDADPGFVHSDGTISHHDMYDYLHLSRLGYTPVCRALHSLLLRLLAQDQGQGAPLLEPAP
PME-1 inh – blocks human protein phosphatase methylesterase 1 | inhibition, % at 5.9 µM | AID 2130 | Q9Y570 | recombinant PME-1, FP-Rh probe fluorescence polarization | 320,000 tested, 0.53% active;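 active means inhibition above the campaign mean of all compounds plus 3 SD, cut at about 26% in these data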;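 further: competitive labeling of PME-1 active site by serine hydrolase directed probe; inhibitors block probe labeling so polarization falls and inhibition rises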
Target sequence (Q9Y570 whole entry, looked up): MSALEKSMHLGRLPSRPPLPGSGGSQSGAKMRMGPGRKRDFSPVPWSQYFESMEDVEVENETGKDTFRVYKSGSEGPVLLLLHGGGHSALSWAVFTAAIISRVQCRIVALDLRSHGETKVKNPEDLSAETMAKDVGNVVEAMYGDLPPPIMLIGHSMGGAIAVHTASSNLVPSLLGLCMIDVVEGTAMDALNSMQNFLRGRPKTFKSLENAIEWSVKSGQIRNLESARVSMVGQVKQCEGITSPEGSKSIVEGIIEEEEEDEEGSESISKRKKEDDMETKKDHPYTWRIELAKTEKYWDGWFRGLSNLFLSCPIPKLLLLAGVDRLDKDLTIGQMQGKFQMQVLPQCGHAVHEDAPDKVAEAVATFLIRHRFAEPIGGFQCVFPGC
Fam108B inh – blocks mouse Fam108B hydrolase in RBBP9 counter-screen | recombinant Fam108B, FP-Rh probe fluorescence polarization | inhibition, % at 9.51 µM | 300,000 tested, 0.33% active;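 active means inhibition above the screen mean inhibition plus 3 SD, computed separately per campaign, cut at about 18% in these data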;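 further: inhibitors lower polarization as less probe binds the enzyme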
PAFAH2 FP inh – PAFAH2 (human) inhibition; Q99487; recombinant PAFAH2, FP-rhodamine activity probe, fluorescence polarization; inhibition, % at 3.39 µM; 340,000 tested, 0.99% active;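 active means inhibition above the mean over all tested compounds plus 3 SD, cut at about 30% in these data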;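 further: inhibitors block probe labeling of enzyme so polarization drops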
PAFAH1B2 FP inh – blocks human PAF acetylhydrolase 1b catalytic subunit 2; inhibition, % at 3.39 µM; recombinant PAFAH1B2, FP-rhodamine activity probe, fluorescence polarization; 340,000 tested, 1.2% active;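 active means inhibition above the mean of all tested compounds plus 3 SD, cut at about 24% in these data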
PAFAH2 FP conf – PAFAH2 (human) inhibition, confirmed. shares compounds with PAFAH2 FP inh. recombinant PAFAH2, FP-rhodamine activity probe, fluorescence polarization. inhibition, % at 3.39 µM. 2,300 tested, 65% active;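 active means mean inhibition over three repeats above a set limit taken from the earlier primary screen, cut at about 30% in these data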;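 further: inhibitor blocks binding of rhodamine activity probe so polarization falls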
A number is an active result; . = inactive; / = no result given.

SMILES	pPAFAH FP inh	PAFAH1B3 FP inh	PME-1 inh	Fam108B inh	PAFAH2 FP inh	PAFAH1B2 FP inh	PAFAH2 FP conf
COc1ccc(Cc2nnc(SCC(=O)NC3(C#N)CCCCC3)n2N)cc1	.	.	.	.	.	.	/
CC1=C(C#N)C(=O)NC(=O)/C1=C\c1ccc(-c2cc(C)c(C)cc2[N+](=O)[O-])o1	/	.	/	/	32	.	.
COC(=O)c1noc(C)c1-c1ccnn1C(=O)c1ccc(C)cc1	.	.	.	.	54.2	.	33.2
CC1(C)CC(NC(=O)C2CCN(S(=O)(=O)c3cccc(C(F)(F)F)c3)CC2)CC(C)(C)N1	.	.	.	/	.	.	/
COc1cc(Cl)c(C)cc1NC(=O)COC(=O)c1ccc(CN2CCCC2=O)cc1	.	.	.	/	43.3	.	.
COc1cc(/C=C/C(=O)OCC(=O)N2CCCc3ccccc32)ccc1O	.	.	/	/	51.4	.	41.2
Cc1ccc(S(=O)(=O)N2CCOCC2)cc1C(=O)Nc1cc(S(=O)(=O)N2CCCCC2)ccc1O	/	.	/	/	30.3	.	.
Cc1ccc(NC(=O)COC(=O)c2ccc(OC(F)F)cc2)cc1S(=O)(=O)N1CCCCC1	/	.	/	/	51.4	.	42.2
O=C(c1ccccc1NS(=O)(=O)c1ccc(F)cc1)N1CCCCC1	.	.	.	.	.	.	/
COc1cc(/C=C/C(=O)OCC(=O)NCc2ccco2)ccc1OCC#N	.	.	.	.	43.7	.	37.0
Cc1ccc(NC(=O)COC(=O)C2=COCCO2)c([N+](=O)[O-])c1	.	.	.	.	.	.	/
CC1CCCC(NC(=O)COC(=O)c2cccc(NS(=O)(=O)/C=C/c3ccccc3)c2)C1C (centres undefined)	.	.	.	.	45.9	.	40.1
CCc1ccc(C(=O)OCC(=O)N2CCCCCC2)cc1	.	.	.	/	38.1	.	.
O=C1CCCC2=C1Sc1ccc(Cl)cc1N2	.	.	.	.	.	.	/
C/C=C/C(=O)OCC(=O)Nc1ccc(OC)c(OC)c1	.	.	.	.	.	.	/
COc1ccc(/C=C/C(=O)OCC(=O)NCCC2=CCCCC2)cc1S(=O)(=O)N1CCOCC1	.	.	.	.	64.6	.	44.2
CC(C)NC(=O)COC(=O)c1cccc(NS(=O)(=O)/C=C/c2ccccc2)c1	.	.	.	.	37.5	.	.
CCOC(=O)C1=C(C)N=c2s/c(=C\c3ccc(C(=O)O)cc3)c(=O)n2C1c1ccc(OC)cc1OC (centres undefined)	.	.	.	.	.	.	/
O=C(NCCN1CCCCC1)/C(=C/c1ccco1)NC(=O)c1ccccc1	.	.	.	.	.	.	/
Cc1ccc(S(=O)(=O)N[C@@H](C)C(=O)N2CCC(C(=O)N[C@@H](Cc3ccccc3)C(=O)O)CC2)cc1	.	.	.	.	.	.	/
O=C(COC(=O)c1cc(Cl)nc(Cl)c1)NCCc1ccc(F)cc1	.	.	/	/	.	.	/
COc1cc(SC)ccc1C(=O)OCC(=O)NC1CCCC1	.	.	.	.	68.3	.	57.4
COCCCNC(=O)CSc1ccsc1[N+](=O)[O-]	.	.	.	.	.	.	/
O=C(NCc1nnc(SCC(=O)N2CCCC2)o1)c1ccccc1	.	.	.	.	.	.	/
CC1CC(C)CN(C(=O)CN(C)S(=O)(=O)c2ccc3c(c2)c(=O)n(C)c(=O)n3C)C1 (centres undefined)	.	.	.	.	.	.	/
SMILES	pPAFAH FP inh	PAFAH1B3 FP inh	PME-1 inh	Fam108B inh	PAFAH2 FP inh	PAFAH1B2 FP inh	PAFAH2 FP conf
O=C(COC(=O)c1ccc(O)cc1)NCCC1=CCCCC1	.	.	.	.	56.6	.	50.3
COc1cc(NC(=O)c2ccc3c(c2)OCCO3)ccc1NC(=O)c1cccs1	.	.	.	.	.	.	/
COc1ccc(/C=C2/SC(=S)N(CCC(=O)O)C2=O)cc1	.	.	.	.	.	.	/
CCn1nc(NS(=O)(=O)c2ccccc2[N+](=O)[O-])c2cc3cccc(C)c3nc21	.	.	.	.	.	.	/
COc1ccc(C(=O)OCC(=O)c2c[nH]c3ccccc23)cc1OC	.	.	.	/	47	.	44
Cc1ccc(C(=O)O/N=C(\c2ccccc2)c2cccnc2)cc1	.	.	.	.	73	.	80
O=C(c1cc(-c2ccc(Cl)cc2Cl)on1)N1CCN(C(=O)c2ccco2)CC1	.	.	.	.	65.5	.	41.1
CCNC(=O)COC(=O)c1ccc(-n2nc(C)cc2C)cc1	.	.	.	.	.	.	/
CCOc1ccc(NC(=O)COC(=O)C2CC2C)cc1 (centres undefined)	.	.	/	/	59.6	.	46.6
Cc1cccc(S(=O)Cc2ccc(C(=O)N3CCN(C(=O)c4ccco4)CC3)o2)c1 (centres undefined)	.	.	.	.	.	.	/
O=C(COC(=O)C1CC2CCCC(C1)C2=O)Nc1ccc(Cl)cn1 (centres undefined)	.	.	.	/	46.6	.	.
Nn1c(SCC(=O)NCC2CCCO2)nnc1-c1ccco1 (centres undefined)	.	.	/	/	.	.	/
CN(C(=O)c1ccccc1C(=O)OCC(=O)c1ccc(F)c(F)c1)C1CCCCC1	/	.	/	/	.	.	/
NC(=O)CC(NC(=O)Cc1ccc(Br)cc1)c1ccc(N2CCC(N3CCCCC3)CC2)c([N+](=O)[O-])c1 (centres undefined)	.	.	.	.	.	.	/
Cc1nc(C)c(C(=O)OCC(=O)NCCc2ccc(F)cc2)s1	/	.	/	/	30.9	.	.
O=C(NCCc1ccc(Cl)cc1)C1CC(=O)N(C2CCCC2)C1 (centres undefined)	.	.	.	.	103.8	.	.
COc1cccc(NC(=O)c2cccc(N3C(=O)C4CCC(C)CC4C3=O)c2)c1 (centres undefined)	.	.	.	.	.	.	/
CCNc1ccc(C(=O)OCC(=O)NCc2ccccc2Cl)cc1[N+](=O)[O-]	.	.	.	.	47	.	56
O=C(COC(=O)C1=COCCO1)Nc1ccc2c(c1)OCO2	.	.	.	.	69.4	.	51.7
O=C(COC(=O)c1ccccc1Br)NC1CCCC1	.	.	.	.	51.9	.	35.0
O=C(CNC(=O)COc1ccccc1)NCCN1CCOCC1	.	.	.	/	.	.	/
CCC(C)c1ccc(NC(=O)COC(=O)C2=COCCO2)cc1 (centres undefined)	.	.	.	.	69.5	.	57.8
CCNc1ccc(C(=O)OCC(=O)NC(=O)NCC(C)C)cc1[N+](=O)[O-]	.	.	.	.	33	.	.
CSCCC(NC(=O)c1ccccc1)C(=O)NNC(=O)c1csc(N2CCOCC2)n1 (centres undefined)	.	.	.	.	.	.	/
O=C1c2c(O)cccc2C(C2OC(CO)[C@@H](O)[C@H](O)[C@H]2O)c2cc(CO)cc(O)c21 (some centres undefined)	.	.	.	/	.	.	/
O=C(CSCc1ccc(Br)cc1)NCc1ccccn1	.	.	.	.	.	.	/
O=C(CN1CCN(S(=O)(=O)c2ccc(Br)s2)CC1)N1CCCCC1	.	.	.	/	.	.	/
